“And” between values parts separate entries of the source, which are not always exact repeats. Identical values can stand only once. Out of some 5,500 compounds screened, about 2,000 (36%) were called active. Roughly 18% stayed inconclusive and do not appear here. Rule as the data show it: active = normalized growth mostly below about 0.91 (no sharp cut-off); inconclusive = no clear call, values can overlap the other calls; inactive = mostly above about 0.92. This is one part of the list.
Assay: chemical genetic growth profiling, strain panel (AID 1159580);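 also: tested at 20 µM; growth read once vehicle control cultures reached saturation at 30 °C; 1 = growth at the plate median or of vehicle wells; lower values mean less growth of the strain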
Conditions: growth OD
[1] = S. cerevisiae deletion strains, locus YDL101C, strain DUN1, stronger effect = lower value
[2] = S. cerevisiae deletion strains, locus YGR052W, strain FMP48, stronger effect = lower value
[3] = S. cerevisiae deletion strains, locus YHR030C, strain SLT2, stronger effect = lower value
[4] = S. cerevisiae deletion strains, locus YHR079C, strain IRE1, stronger effect = lower value
[5] = S. cerevisiae deletion strains, locus YHR082C, strain KSP1, stronger effect = lower value
[6] = S. cerevisiae deletion strains, locus YJL095W, strain BCK1, stronger effect = lower value
[7] = S. cerevisiae deletion strains, locus YJR066W, strain TOR1, stronger effect = lower value
[8] = S. cerevisiae deletion strains, locus YKL203C, strain TOR2, stronger effect = lower value
[9] = S. cerevisiae deletion strains, locus YLR113W, strain HOG1, stronger effect = lower value
[10] = S. cerevisiae deletion strains, locus YNL183C, strain NPR1, stronger effect = lower value
[11] = S. cerevisiae deletion strains, locus YNL207W, strain RIO2, stronger effect = lower value
[12] = S. cerevisiae deletion strains, locus YOR119C, strain RIO1, stronger effect = lower value
[13] = S. cerevisiae deletion strains, locus YOR231W, strain MKK1, stronger effect = lower value
[14] = S. cerevisiae deletion strains, locus YPL256C, strain CLN2, stronger effect = lower value

Measured: normalized growth

N#Cc1ccc(Oc2sccc2[N+](=O)[O-])cc1
inactive: S. cerevisiae deletion strains, locus YAR019C, strain CDC15, stronger effect = lower value 0.937 | S. cerevisiae deletion strains, locus YBL105C, strain PKC1, stronger effect = lower value 0.978 | S. cerevisiae deletion strains, locus YBR135W, strain CKS1, stronger effect = lower value 0.946 | S. cerevisiae deletion strains, locus YBR136W, strain MEC1, stronger effect = lower value 0.971 | S. cerevisiae deletion strains, locus YBR160W, strain CDC28, stronger effect = lower value 0.992 | S. cerevisiae deletion strains, locus YDL017W, strain CDC7, stronger effect = lower value 0.985 | S. cerevisiae deletion strains, locus YDL028C, strain MPS1, stronger effect = lower value 0.978 | [1] 0.959 | S. cerevisiae deletion strains, locus YDL108W, strain KIN28, stronger effect = lower value 0.97 | S. cerevisiae deletion strains, locus YDL132W, strain cdc53, stronger effect = lower value 0.942 | S. cerevisiae deletion strains, locus YDL214C, strain PRR2, stronger effect = lower value 0.901 | S. cerevisiae deletion strains, locus YDR052C, strain DBF4, stronger effect = lower value 0.975 | S. cerevisiae deletion strains, locus YDR054C, strain cdc34, stronger effect = lower value 0.907 | S. cerevisiae deletion strains, locus YDR226W, strain ADK1, stronger effect = lower value 0.98 | S. cerevisiae deletion strains, locus YDR477W, strain SNF1, stronger effect = lower value 0.888 | S. cerevisiae deletion strains, locus YER123W, strain YCK3, stronger effect = lower value 0.748 | S. cerevisiae deletion strains, locus YER133W, strain GLC7, stronger effect = lower value 0.847 | S. cerevisiae deletion strains, locus YFL009W, strain cdc4, stronger effect = lower value 0.908 | S. cerevisiae deletion strains, locus YFL029C, strain CAK1, stronger effect = lower value 0.907 | S. cerevisiae deletion strains, locus YFR003C, strain YPI1, stronger effect = lower value 0.975 | S. cerevisiae deletion strains, locus YFR019W, strain FAB1, stronger effect = lower value 0.924 | S. cerevisiae deletion strains, locus YFR028C, strain CDC14, stronger effect = lower value 0.953 | S. cerevisiae deletion strains, locus YGR040W, strain KSS1, stronger effect = lower value 0.867 | [2] 0.879 | S. cerevisiae deletion strains, locus YGR092W, strain DBF2, stronger effect = lower value 0.769 | [3] 0.942 | [4] 0.955 | [5] 0.934 | S. cerevisiae deletion strains, locus YHR205W, strain SCH9, stronger effect = lower value 0.894 | S. cerevisiae deletion strains, locus YIL147C, strain SLN1, stronger effect = lower value 0.969 | [6] 0.825 | S. cerevisiae deletion strains, locus YJL128C, strain PBS2, stronger effect = lower value 0.923 | S. cerevisiae deletion strains, locus YJL157C, strain FAR1, stronger effect = lower value 0.883 | S. cerevisiae deletion strains, locus YJR016C, strain ILV3, stronger effect = lower value 0.946 | S. cerevisiae deletion strains, locus YJR066W, strain TOR1 (second series), stronger effect = lower value 0.821 | [7] 0.907 | S. cerevisiae deletion strains, locus YKL048C, strain ELM1, stronger effect = lower value 0.95 | S. cerevisiae deletion strains, locus YKL067W, strain YNK1, stronger effect = lower value 0.895 | S. cerevisiae deletion strains, locus YKL101W, strain HSL1, stronger effect = lower value 0.927 | S. cerevisiae deletion strains, locus YKL193C, strain SDS22, stronger effect = lower value 0.941 | [8] 0.911 | S. cerevisiae deletion strains, locus YLR133W, strain CKI1, stronger effect = lower value 0.933 | S. cerevisiae deletion strains, locus YLR403W, strain SFP1, stronger effect = lower value 0.863 | S. cerevisiae deletion strains, locus YML070W, strain DAK1, stronger effect = lower value 0.869 | S. cerevisiae deletion strains, locus YMR001C, strain CDC5, stronger effect = lower value 0.935 | S. cerevisiae deletion strains, locus YMR205C, strain PFK2 (second series), stronger effect = lower value 0.899 | S. cerevisiae deletion strains, locus YMR277W, strain FCP1, stronger effect = lower value 0.92 | S. cerevisiae deletion strains, locus YNL006W, strain LST8, stronger effect = lower value 0.932 | S. cerevisiae deletion strains, locus YNL020C, strain ARK1, stronger effect = lower value 0.934 | S. cerevisiae deletion strains, locus YNL161W, strain CBK1, stronger effect = lower value 0.956 | [10] 0.856 | [11] 0.956 | S. cerevisiae deletion strains, locus YNL222W, strain SSU72, stronger effect = lower value 0.957 | S. cerevisiae deletion strains, locus YNL307C, strain MCK1 (second series), stronger effect = lower value 0.918 | S. cerevisiae deletion strains, locus YOL078W, strain AVO1, stronger effect = lower value 0.914 | S. cerevisiae deletion strains, locus YOL136C, strain PFK27, stronger effect = lower value 0.901 | S. cerevisiae deletion strains, locus YOR061W, strain CKA2, stronger effect = lower value 0.886 | [12] 0.925 | [13] 0.837 | S. cerevisiae deletion strains, locus YOR329C, strain SCD5, stronger effect = lower value 0.977 | S. cerevisiae deletion strains, locus YPL031C, strain PHO85, stronger effect = lower value 0.876 | S. cerevisiae deletion strains, locus YPL153C, strain RAD53, stronger effect = lower value 0.866 | S. cerevisiae deletion strains, locus YPL204W, strain HRR25, stronger effect = lower value 0.872 | S. cerevisiae deletion strains, locus YPL209C, strain IPL1, stronger effect = lower value 0.98 | [14] 1.05 | S. cerevisiae deletion strains, locus YPR025C, strain CCL1, stronger effect = lower value 0.971 | S. cerevisiae deletion strains, locus YPR106W, strain ISR1, stronger effect = lower value 0.96 | S. cerevisiae deletion strains, locus YPR111W, strain DBF20, stronger effect = lower value 0.993 | S. cerevisiae deletion strains, strain NNK1, stronger effect = lower value 0.971 | S. cerevisiae deletion strains, strain TSCII, stronger effect = lower value 0.921
active: [9] 0.76

CCOC(=O)c1ccc(Oc2sccc2[N+](=O)[O-])cc1
active: S. cerevisiae deletion strains, locus YAL013W, strain DEP1, stronger effect = lower value 0.796 | S. cerevisiae deletion strains, locus YBR229C, strain ROT2, stronger effect = lower value 0.817 | [1] 0.77 | S. cerevisiae deletion strains, locus YEL061C, strain CIN8, stronger effect = lower value 0.442 | S. cerevisiae deletion strains, locus YGR078C, strain PAC10, stronger effect = lower value 0.811 | [3] 0.167 and 0.769 | [4] 0.852 | S. cerevisiae deletion strains, locus YHR087W, strain rtc3, stronger effect = lower value 0.848 | S. cerevisiae deletion strains, locus YJR043C, strain POL32, stronger effect = lower value 0.81 | S. cerevisiae deletion strains, locus YJR075W, strain HOC1, stronger effect = lower value 0.719 | S. cerevisiae deletion strains, locus YKL190W, strain CNB1, stronger effect = lower value 0.0675 | [8] 0.849 | S. cerevisiae deletion strains, locus YLR039C, strain RIC1, stronger effect = lower value 0.239 | S. cerevisiae deletion strains, locus YLR058C, strain SHM2 (second series), stronger effect = lower value 0.928 | S. cerevisiae deletion strains, locus YLR085C, strain ARP6, stronger effect = lower value 0.143 | S. cerevisiae deletion strains, locus YLR262C, strain YPT6, stronger effect = lower value 0.407 | S. cerevisiae deletion strains, locus YML094W, strain GIM5, stronger effect = lower value 0.747 | S. cerevisiae deletion strains, locus YMR219W, strain ESC1, stronger effect = lower value 0.848 | S. cerevisiae deletion strains, locus YMR263W, strain SAP30, stronger effect = lower value 0.867 | S. cerevisiae deletion strains, locus YNL153C, strain GIM3, stronger effect = lower value 0.849 | S. cerevisiae deletion strains, locus YNL298W, strain CLA4 (second series), stronger effect = lower value 0.241 | S. cerevisiae deletion strains, locus YNL322C, strain KRE1, stronger effect = lower value 0.931 | S. cerevisiae deletion strains, locus YNR030W, strain Alg12, stronger effect = lower value 0.341 | S. cerevisiae deletion strains, locus YOL006C, strain TOP1, stronger effect = lower value 0.102 | S. cerevisiae deletion strains, locus YPL241C, strain CIN2, stronger effect = lower value 0.446 | [14] 0.734 | S. cerevisiae deletion strains, locus YPR135W, strain CTF4, stronger effect = lower value 0.211 | S. cerevisiae strains, strain wild type, stronger effect = lower value 0.0898
inactive: S. cerevisiae deletion strains, locus YDR150W, strain NUM1, stronger effect = lower value 0.866 | [2] 0.872 | [5] 0.878 | [6] 0.772 | S. cerevisiae deletion strains, locus YJL187C, strain SWE1, stronger effect = lower value 1.02 | [7] 0.876 | S. cerevisiae deletion strains, locus YKL171W, strain NNK1, stronger effect = lower value 0.854 | [9] 0.735 | [10] 0.864 | [11] 0.862 | [12] 0.86 | [13] 0.869 | S. cerevisiae deletion strains, locus YPL055C, strain LGE1, stronger effect = lower value 0.84

Reference: PubChem BioAssay AID1159580 (chemical genetic matrix, 2015)
